The values that follow come from PubChem BioAssay (NCI).

Compounds without any hit were thinned out: in the full panel of roughly 83,000, 20% have a hit.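 Results are percent growth after 48 hours of single-concentration exposure. 100 means growth as in untreated cells, lower positive values show inhibition; negative values down to -100 show cell death.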 Unmarked numbers belong to inactive results. Activity calls are given as the source filed them. How the source made its calls: active means growth percent below 10; inactive means the rest.

Among the test systems are NCI-H23 lung; NCI-H226 lung; NCI-H322M lung; HOP-62 NSCLC; NCI-H460 lung; HOP-92 NSCLC; A549/ATCC NSCLC; 786-0 renal; COLO 205 colon.
Experiment in all cases: NCI-60 one-dose screen, 48 h (100 = growth as untreated, 0 = no growth, -100 = all killed)
Common to all, as to conditions: 10 µM unless noted

Turning to `Oc1ccc(/C=N/Nc2nc3ccccc3s2)c(O)c1`, the growth was 56.8% in the assay with NCI-H23 lung; 45% in the assay with NCI-H226 lung; 11.9% with NCI-H322M lung; 26.7% with HOP-62 NSCLC; 10.9% in the assay on NCI-H460 lung; 62.8% in the assay with HOP-92 NSCLC. Further, the growth was 18% in the assay with A549/ATCC NSCLC, 38.3% with 786-0 renal and 89.3% in the assay with COLO 205 colon.
For `CC(C)CNc1nc(N=[N+]=[N-])nc(NCC(C)C)n1`, the growth in the assay on NCI-H23 lung was 59.9% [100 µM]; in the assay on NCI-H226 lung, 75.8% [100 µM]; with NCI-H322M lung, 92.5% [100 µM]; with HOP-62 NSCLC, 84.1% [100 µM]; with NCI-H460 lung it was 68.8% [100 µM]; in the assay on HOP-92 NSCLC it was -6.14% [100 µM] (active). The growth in the assay with A549/ATCC NSCLC is 56.3% [100 µM]; with 786-0 renal, 55.5% [100 µM]; with COLO 205 colon, 99.2% [100 µM].
In the case of `COc1cc(/C=C/c2cc(/C=C/c3ccc(O)c(OC)c3)n(C(=O)Cc3ccccc3)n2)ccc1O`, the growth in the assay on NCI-H23 lung is 1.94% (active); with NCI-H226 lung it was 13.7%; in the assay on NCI-H322M lung, 9.62% (active); in the assay with HOP-62 NSCLC, 2.82% (active); in the assay with NCI-H460 lung, 4.69% (active); in the assay with HOP-92 NSCLC it was -0.112% (active). Also, the growth in the assay on A549/ATCC NSCLC was 4.22% (active); with 786-0 renal, 10.2%; with COLO 205 colon, -64.3% (active).
As to `COc1cnc2c(c1)C(=O)c1c-2n(CCCNC(C)C)c(=O)c2cc(F)ccc12`, the growth with NCI-H23 lung was -39.9% (active); in the assay with NCI-H226 lung, -52.6% (active); in the assay with NCI-H322M lung, -13.1% (active); in the assay with HOP-62 NSCLC, -35.8% (active); in the assay on NCI-H460 lung, -32% (active); with HOP-92 NSCLC it was -8.3% (active). Further, the growth was -68.6% (active) with A549/ATCC NSCLC, -73% (active) in the assay on 786-0 renal and -19.7% (active) in the assay on COLO 205 colon.
For the compound `COc1ccc(/C=C2/SC(=Nc3c(C)nn(-c4ccccc4)c3N)NC2=O)cc1`, the growth is 38.3% in the assay on NCI-H23 lung; 51.1% in the assay on NCI-H226 lung; 39.1% in the assay with NCI-H322M lung; 53% in the assay with HOP-62 NSCLC; 17.7% in the assay with NCI-H460 lung; 53.7% in the assay on HOP-92 NSCLC. Further, the growth in the assay on A549/ATCC NSCLC is 32.4%; in the assay with 786-0 renal, 40.5%; with COLO 205 colon, 43.7%.
Regarding `COc1c(Br)cc(C(c2cc(Br)c(OC)c(Br)c2)c2ccccc2C(=O)O)cc1Br`, the growth in the assay with NCI-H23 lung was 97.3%; in the assay with NCI-H226 lung it was 99.8%; in the assay with NCI-H322M lung, 102%; in the assay with HOP-62 NSCLC it was 94.1%; in the assay on NCI-H460 lung, 105%; in the assay with HOP-92 NSCLC, 55.7%. In addition, the growth with A549/ATCC NSCLC was 98.7%; with 786-0 renal it was 100%; in the assay on COLO 205 colon, 110%.
In the case of `OC(c1cc(-c2cccc(Cl)c2)nc2ccccc12)C1CCCCN1` (stereo unspecified), the growth in the assay on NCI-H23 lung is 3.63% (active); in the assay with NCI-H226 lung, 31.2%; in the assay with NCI-H322M lung, -12.3% (active); with HOP-62 NSCLC, -67.3% (active); in the assay on NCI-H460 lung, -47% (active); in the assay on HOP-92 NSCLC it was -17.6% (active). In addition, the values for the growth in the assay with A549/ATCC NSCLC, with 786-0 renal and in the assay with COLO 205 colon were -90.4% (active), -82.6% (active) and -85.7% (active), respectively.
As for `CNc1nc(NC2CCCC2)nc(Sc2ccc(OC)cc2)n1`, the growth with NCI-H23 lung was 39.4% [100 µM]; with NCI-H226 lung, 46.4% [100 µM]; in the assay on NCI-H322M lung, 68.5% [100 µM]; in the assay with HOP-62 NSCLC, 53.4% [100 µM]; in the assay on NCI-H460 lung, 10.2% [100 µM]; in the assay with HOP-92 NSCLC it was -42.7% [100 µM] (active). Besides, the growth is 20.3% [100 µM] in the assay with A549/ATCC NSCLC, 13% [100 µM] in the assay on 786-0 renal and 22.5% [100 µM] with COLO 205 colon.
Turning to `CC(C)Cn1cnc2c(NCn3nc(-c4cc(Cl)cc(Cl)c4Cl)n(/N=C/c4ccc(Cl)cc4)c3=S)nc3ccccc3c21`, the growth in the assay on NCI-H23 lung was 80.9%; in the assay on NCI-H226 lung, 73.4%; with NCI-H322M lung it was 81.6%; in the assay on HOP-62 NSCLC, 79.4%; in the assay on NCI-H460 lung it was 99.1%; with HOP-92 NSCLC, 45%. Also, the results for the growth in the assay on A549/ATCC NSCLC, with 786-0 renal and in the assay on COLO 205 colon were 77.9%, 90.7% and 94.6%, respectively.
Consider `COc1ccc(NC(=O)c2ccc(-c3ccccc3)cc2)c(C(N)=O)c1`, for which the growth was 94.5% in the assay with NCI-H23 lung; 94.9% in the assay with NCI-H226 lung; 91.6% in the assay with NCI-H322M lung; 103% in the assay on HOP-62 NSCLC; 100% in the assay on NCI-H460 lung; 103% in the assay with HOP-92 NSCLC. Moreover, the growth with A549/ATCC NSCLC is 94.1%; in the assay on 786-0 renal, 106%; in the assay on COLO 205 colon it was 110%.
Take `O=c1c2ccccc2c2nccn2c2cc(Cl)ccc12`: the growth in the assay with NCI-H23 lung was 72.6%; in the assay on NCI-H226 lung, 155%; in the assay with NCI-H322M lung, 129%; in the assay on HOP-62 NSCLC, 71.7%; with NCI-H460 lung it was 101%; in the assay with HOP-92 NSCLC, 28.8%. Besides, the figures for the growth in the assay with A549/ATCC NSCLC, with 786-0 renal and with COLO 205 colon were 71.7%, 91.6% and 112%, respectively.
For the compound `CCOc1cc(/C=C/C(=O)C(C(=O)/C=C/c2ccc(OC(=O)CNc3nc4ccccc4[nH]3)c(OCC)c2)C(=O)CNc2nc3ccccc3[nH]2)ccc1OC(=O)CNc1nc2ccccc2[nH]1`, the growth in the assay with NCI-H23 lung is 6.88% (active); with NCI-H226 lung, -10.9% (active); with NCI-H322M lung it was 23.2%; with HOP-62 NSCLC it was 10.1%; in the assay with NCI-H460 lung, -27.3% (active); with HOP-92 NSCLC it was -13% (active). Further, the growth in the assay with A549/ATCC NSCLC was 7.62% (active); in the assay with 786-0 renal, -47.7% (active); with COLO 205 colon it was -41.8% (active).
Regarding `COc1cc(Cl)cc(-c2nn(-c3cccc(NC(=O)c4cc(C(F)(F)F)cc(C(F)(F)F)c4)c3)cc2-c2ccncc2)c1`, the growth in the assay on NCI-H23 lung was 72.1%; in the assay on NCI-H226 lung, 76%; in the assay with NCI-H322M lung, 80.3%; with HOP-62 NSCLC, 103%; in the assay with NCI-H460 lung, 40.9%; with HOP-92 NSCLC, 46.8%. Besides, the growth in the assay with A549/ATCC NSCLC is 43.5%; in the assay with 786-0 renal, 80.2%; in the assay on COLO 205 colon it was 88.7%.
Take `Nc1nc(Nc2ccccc2SSc2ccccc2Nc2nc(N)nc(-c3ccc(I)cc3)n2)nc(-c2ccc(I)cc2)n1`: the growth with NCI-H23 lung is 47.3%; with NCI-H226 lung, 69.8%; in the assay with NCI-H322M lung it was 81.1%; in the assay on HOP-62 NSCLC, 26.1%; with NCI-H460 lung, 54.8%; with HOP-92 NSCLC, 107%. The growth is -19.9% (active) in the assay on A549/ATCC NSCLC, 86.9% with 786-0 renal and 112% in the assay with COLO 205 colon.
